According to PubChem BioAssay (NCATS):
Results filed as inconclusive are left out. Calls of active or inactive are those of the source. Calls come from the whole dose curve; as a rule, active = well fitted curve in the direction sought with a large enough effect; inconclusive = small, poorly fitted or top-dose-only effect, or another doubt; inactive = no such curve, though single readings can be large; an effect the other way counts as inactive or inconclusive.

Columns and labels:
[1] = qHTS of pediatric cancer cell lines to identify multiple opportunities for drug repurposing: Primary screen for TC32 cells (AID 1347089); note: nearly all actives have a fitted effect of over 60% in size; note: potency is the fitted concentration of half-maximal effect
Outline: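 Measured quantity: luminescence from CellTiter-Glo, reflecting metabolically active TC32 cells following 48 h of compound. Curves came straight from multi-point titrations, with 8 or 11 points in primary and 11 in confirmatory screening.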

[2] = qHTS of pediatric cancer cell lines to identify multiple opportunities for drug repurposing: Primary screen for DAOY cells (AID 1347090); note: nearly all actives have a fitted effect of over 55% in size; note: potency is the fitted concentration of half-maximal effect
Outline: (§1)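 Viability measured as metabolically active cells via CellTiter-Glo luminescence following 48 hours of compound exposure, 11-point dilutions in confirmatory testing. 500-1,000 cells/well plated 5 hours before dosing; controls were DMSO and 2.3 µM bortezomib.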

[3] = qHTS of pediatric cancer cell lines to identify multiple opportunities for drug repurposing: Primary screen for A673 cells (AID 1347092); note: nearly all actives have a fitted effect of over 45% in size; note: potency is the fitted concentration of half-maximal effect
Outline: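 Cells are plated, rested 5 h, dosed by pintool, incubated 48 h, then lysed with CellTiter-Glo and read by luminescence. DMSO is the neutral control; bortezomib at 2.3 uM final is the positive control.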

[4] = qHTS of pediatric cancer cell lines to identify multiple opportunities for drug repurposing: Primary screen for SK-N-SH cells (AID 1347098); note: nearly all actives have a fitted effect of over 65% in size; note: potency is the fitted concentration of half-maximal effect
Outline: (§2)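 Cells (500-1,000/well) rested 5 h, then received compounds for 48 h; metabolically active cells were measured by CellTiter-Glo luminescence. Final concentrations spanned up to 46 µM (MIPE, 11-point) or 0.59 nM-46 µM (NPC, 8-point) in primary screens, 11-point in follow-ups.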

[5] = qHTS of pediatric cancer cell lines to identify multiple opportunities for drug repurposing: Primary screen for NB1643 cells (AID 1347099); note: nearly all actives have a fitted effect of over 50% in size; note: potency is the fitted concentration of half-maximal effect
Outline: (§3)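 Plated cells (500-1,000 per well, growth media) were allowed to settle for 5 hours, treated with compound dilutions for 48 hours, then lysed with CellTiter-Glo for 15 min at room temperature before luminescence reading.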

[6] = qHTS of pediatric cancer cell lines to identify multiple opportunities for drug repurposing: Primary screen for OHS-50 cells (AID 1347103); note: nearly all actives have a fitted effect of over 40% in size; note: potency is the fitted concentration of half-maximal effect
Outline: as §2

[7] = qHTS of pediatric cancer cell lines to identify multiple opportunities for drug repurposing: Primary screen for RD cells (AID 1347104); note: nearly all actives have a fitted effect of over 55% in size
Outline: as §3

[8] = qHTS of pediatric cancer cell lines to identify multiple opportunities for drug repurposing: Primary screen for BT-37 cells (AID 1347094); note: potency is the fitted concentration of half-maximal effect
Outline: as §3

[9] = qHTS of pediatric cancer cell lines to identify multiple opportunities for drug repurposing: Primary screen for NB-EBc1 cells (AID 1347095); note: potency is the fitted concentration of half-maximal effect
Outline: as §3

[10] = qHTS of pediatric cancer cell lines to identify multiple opportunities for drug repurposing: Primary screen for U-2 OS cells (AID 1347096); note: nearly all actives have a fitted effect of over 50% in size
Outline: (§4)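 Viability after 48 h compound treatment at 37C, 500-1,000 cells/well, read as ATP luminescence with CellTiter-Glo. Primary screens used 11-point (MIPE, 0.78 nM-46 µM) or 8-point (NPC, 0.59 nM-46 µM) final concentrations; follow-up screens used 11-point dilutions.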

[11] = qHTS of pediatric cancer cell lines to identify multiple opportunities for drug repurposing: Primary screen for Saos-2 cells (AID 1347097); note: nearly all actives have a fitted effect of over 40% in size; note: potency is the fitted concentration of half-maximal effect
Outline: as §3

[12] = qHTS of pediatric cancer cell lines to identify multiple opportunities for drug repurposing: Primary screen for LAN-5 cells (AID 1347100); note: potency is the fitted concentration of half-maximal effect
Outline: as §4

[13] = qHTS of pediatric cancer cell lines to identify multiple opportunities for drug repurposing: Primary screen for Rh18 cells (AID 1347102); note: nearly all actives have a fitted effect of over 65% in size
Outline: as §4

[14] = qHTS of pediatric cancer cell lines to identify multiple opportunities for drug repurposing: Primary screen for MG 63 (6-TG R) cells (AID 1347105); note: nearly all actives have a fitted effect of over 50% in size; note: potency is the fitted concentration of half-maximal effect
Outline: as §3

[15] = qHTS of pediatric cancer cell lines to identify multiple opportunities for drug repurposing: Primary screen for BT-12 cells (AID 1347101); note: nearly all actives have a fitted effect of over 25% in size; note: potency is the fitted concentration of half-maximal effect
Outline: as §2

[16] = qHTS of pediatric cancer cell lines to identify multiple opportunities for drug repurposing: Primary screen for SJ-GBM2 cells (AID 1347091)
Outline: as §1

[17] = qHTS of pediatric cancer cell lines to identify multiple opportunities for drug repurposing: Primary screen for SK-N-MC cells (AID 1347093); note: series mostly up to about 46 µM
Outline: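 Metabolically active cells were quantified by ATP-dependent luminescence (CellTiter-Glo, 15 min at room temperature) following 48 h treatment. Cells had been plated at 500-1,000 per well and settled for 5 h beforehand.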

Measured: Potency

COC(=O)C1=C(C)NC(C)=C(C(=O)O[C@@H]2CCCN(Cc3ccccc3)C2)[C@@H]1c1cccc([N+](=O)[O-])c1
active: [4] 30.7 µM | [6] 19.5 µM
inactive: [1] | [2] | [3] | [5] | [7]

CCOC(=O)/C=C(C)/C=C/C=C(C)/C=C/c1c(C)cc(OC)c(C)c1C
active: [6] 24.6 µM
not listed: [7] | [15] | [16] | [17]
inactive: all other assays above

CC1=C(C(=O)O)N2C(=O)[C@@H](NC(=O)[C@H](N)c3ccc(O)cc3)[C@H]2SC1
not listed: [15] | [16] | [17]
inactive: all other assays above

O=C(Nc1ccc(Oc2ccc(Cl)cc2)c(Cl)c1)c1cc(I)cc(I)c1O
active: [9] 26.6 µM
inactive: [1] | [2] | [8] | [10] | [15] | [13]

O=C(N/N=C/c1ccccc1O)c1ccncc1
active: [1] 23.6 µM | [2] 4.22 µM | [8] 11 µM | [9] 18.8 µM | [5] 3.35 µM | [12] 2.99 µM | [15] 6.17 µM | [6] 5.5 µM | [14] 6.68 µM

c1ccc(-c2ccc(C(c3ccccc3)n3ccnc3)cc2)cc1 (centres undefined)
inactive: [1] | [16] | [11] | [13]

Cc1cccc(C)c1NC(=O)CN1CCN(CCCC(c2ccc(F)cc2)c2ccc(F)cc2)CC1
not listed: [6] | [7] | [9] | [12] | [16]
inactive: all other assays above

CC(=O)c1ccc2c(c1)N(CCCN1CCC(CCO)CC1)c1ccccc1S2
inactive: [1] | [2] | [17] | [9] | [11] | [5] | [12] | [14]

Oc1c(Cl)cc(Cl)cc1Sc1cc(Cl)cc(Cl)c1O
inactive: [1] | [2] | [3] | [8] | [10] | [15] | [13] | [7]

C#C[C@]1(OC(C)=O)CC[C@H]2[C@@H]3CCC4=C[C@@H](OC(C)=O)CC[C@@H]4[C@H]3CC[C@@]21C
inactive: [1] | [2] | [4] | [5] | [13] | [14]
active: [6] 15.5 µM

CCCCOc1cc(C(=O)NCCN(CC)CC)c2ccccc2n1
inactive: [1] | [2] | [9] | [10] | [15] | [13] | [6] | [14]

O=c1[nH]c(=O)n([C@H]2C[C@H](O)[C@@H](CO)O2)cc1C(F)(F)F
active: [1] 1.05 µM | [3] 1.68 µM | [8] 0.55 µM | [12] 1.33 µM
inactive: [16] | [10] | [4] | [5] | [13] | [7] | [14]

CCN(CCCc1ccccc1)CCCc1ccccc1
inactive: [1] | [2] | [3] | [9] | [10] | [11] | [5] | [12] | [13]

Cc1c(C)n(Cc2ccccc2)c2ccc(C(=O)OCCN(C)C)cc12
inactive: [1] | [2] | [3] | [8] | [10] | [5] | [12] | [7]

Clc1ccc2c(c1)CCc1cccnc1C2=C1CCNCC1
active: [6] 15.5 µM
inactive: [1] | [2] | [17] | [8] | [9] | [10] | [5] | [14]

CC(=O)Oc1ccc2c(c1)CC[C@@H]1[C@@H]2CC[C@]2(C)[C@@H](O)CC[C@@H]12
active: [11] 23.7 µM
inactive: [1] | [2] | [10] | [5] | [13] | [7] | [14]

CC(=O)OCC(=O)[C@@]12OC(C)(C)O[C@@H]1C[C@H]1[C@@H]3C[C@H](F)C4=CC(=O)C=C[C@]4(C)[C@@]3(F)[C@@H](O)C[C@@]12C
not listed: [2] | [6] | [7] | [8] | [11] | [14] | [17]
inactive: all other assays above

COc1cc2c(cc1OC)C(C(C(=O)N(CCc1ccc(OC)c(OC)c1OC)CCc1ccc(OC)c(OC)c1OC)c1ccccc1)=NCC2 (centres undefined)
not listed: [6] | [8] | [10] | [14] | [15] | [16] | [17]
inactive: all other assays above

CCN(CC)CCOC(=O)C(c1ccccc1)C1CCCCC1 (centres undefined)
inactive: [1] | [2] | [3] | [10] | [5] | [12] | [13]
active: [11] 23.7 µM | [4] 30.7 µM | [6] 21.9 µM

CCOC(=O)[C@H](CCc1ccccc1)N[C@@H](C)C(=O)N1Cc2ccccc2C[C@H]1C(=O)O
not listed: [2] | [4] | [11] | [15] | [17]
inactive: all other assays above

CCCOC(C(=O)OC1CCN(C)CC1)(c1ccccc1)c1ccccc1
active: [6] 27.6 µM
inactive: [1] | [2] | [3] | [17] | [10] | [5] | [12] | [14]

O=C(OCCOCCO)c1ccccc1Nc1cccc(C(F)(F)F)c1
active: [6] 24.6 µM
not listed: [4] | [9] | [11] | [12] | [15] | [16]
inactive: all other assays above

CCCCCCc1ccc(O)cc1O
not listed: [3] | [4] | [6] | [9] | [11] | [16]
inactive: all other assays above

CN1CCC(=C2c3ccccc3Sc3ccccc32)CC1
inactive: [1] | [2] | [9] | [10] | [5] | [12]
active: [4] 19.4 µM | [6] 17.4 µM

O=C1[C@H]2CCCC[C@H]2C(=O)N1CCCCN1CCN(c2nsc3ccccc23)CC1
not listed: [3] | [6] | [11] | [12] | [15] | [16]
inactive: all other assays above
